Values without a mark were called inactive. The rule behind the calls is not given here.
Molecular target: VTCN1, Q7Z7D3
Sequence (Q7Z7D3 whole entry): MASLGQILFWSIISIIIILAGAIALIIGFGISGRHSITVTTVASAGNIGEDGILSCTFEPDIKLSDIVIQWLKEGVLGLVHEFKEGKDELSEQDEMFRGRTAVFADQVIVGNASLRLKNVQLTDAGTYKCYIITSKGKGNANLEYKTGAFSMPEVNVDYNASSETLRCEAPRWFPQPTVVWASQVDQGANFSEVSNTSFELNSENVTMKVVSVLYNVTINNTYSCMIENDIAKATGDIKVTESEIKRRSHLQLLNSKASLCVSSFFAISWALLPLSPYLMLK

Binder	binding in a display sort
d3r1_design_ppi_994_dldesign_0_cycle0_af2pred (protein) MEELEKVAKKILKEAKKRAEEAAKKGAESENGEEVFTKGLQETLEKASEEAEKAGLPDELAVKVLKEIVKYGNEVKKAALAARA	not found
d4r1_design_ppi_144_dldesign_0_cycle0_af2pred (protein) DEETKKAVEEAKKAAKEAEEIAKKYPELKPLAEQAKKAAKYAEKYAKENPIAAKNAMKATKAIAEEMKKLA	not found
d4r1_design_ppi_352_dldesign_0_cycle0_af2pred (protein) AAAEQNAKNLKEAEKAKKEAEEAKKLAKEDVAKGAEKLTEAAKKLAEIYEKASPEIQPYVAKELQEVAKAAQEAIKAKLEKDAA	not found
d4r1_design_ppi_104_dldesign_0_cycle0_af2pred (protein) MSIEERLEELEKRLTEETKKEAEENLKRLEEVAKELAELDPELAPEAKKALEEAKKLFEDPEKIFEAAALARESLEEFEKRLKELKE	not found
d4r1_design_ppi_425_dldesign_0_cycle1_af2pred (protein) AAEAAAAAEKAAAAAGEKAGKAAAEHVAAGAKAGTLPQAVQDVLEQTSELKYKGDEVAAKAAYEAAREAAKAARAAA	not found
d3r1_design_ppi_734_dldesign_0_cycle0_af2pred (protein) SSEEELKLLTGKNALEILPEILKEAEKLLKEAKKTGDKEKLKEAIKQAENAIAAAKAAAIVDPKKAEEYKKKAEKLKKEAEKLL	not found
d3r1_design_ppi_728_dldesign_0_cycle1_af2pred (protein) DIRENIKKLAKELKKEAEKLSEYDPELAKKAIEYAKKAEAAKTAEEAAKYATKAAEYVEKAEELAKKKKEELEK	not found
d4r2_design_ppi_53_dldesign_0_cycle1_af2pred (protein) EEAKARAEKAFARAKALKARAKELKAKGEELFANAPELGEESLKRGKVYKLQAEQYEARAEEAEALGKELAAA	not found
d4r2_design_ppi_48_dldesign_0_cycle1_af2pred (protein) DFTAKAAAQAKKYKAEAKANAADPEKVGEVLAKALKAANEAKEAGNPAAAAALKAAADEILKINRESLLKEET	not found
d4r1_design_ppi_33_dldesign_0_cycle0_af2pred (protein) SEEEEKNAENLKKAAEELEKIAEEGIKKGASVEEIKKKLEEKGKEFAKKYPKNAKSYLELAKIVAKEAEKKLK	not found
d3r1_design_ppi_985_dldesign_0_cycle1_af2pred (protein) EEAEKLLKEIKEKSEKAIKLAEEGKIEEAEKELQEALKIAQELAKKYPEAAPEAAKIVNKAATELEKKKEEQKKKLE	not found
d3r1_design_ppi_851_dldesign_0_cycle0_af2pred (protein) DEVKKLLEEAKKLAEKAEELAKKGGSVEEVEKAAEKAQEAAVKAIKLAAKTEDGEKLTKEAGKYAQKATQAAAEAKEKAKKEA	not found
d4r2_design_ppi_34_dldesign_0_cycle0_af2pred (protein) SGAGQAKMERNAALSSLRAAKANPALAEIAAEDAIEAAKRALAVPEASPEVKEEAERVRKEAEAVGAAAKAAKAA	not found
d4r1_design_ppi_77_dldesign_0_cycle1_af2pred (protein) MKEEEKALEKANEYIEKAEELAKKALENGEGDEVFSEAGKLLEKAVEEAEKNKENREEILKRVQEVRDLLREAVLKRLKAE	not found
d3r1_design_ppi_981_dldesign_0_cycle1_af2pred (protein) MEEFAKEMEKWSEEAAKKYEEAKELAKKDPKEGVKVLEEAIKELEEKAKEYEKKGPYGKNIAKALNWLAKKFKELKKKIEAS	not found
d4r1_design_ppi_339_dldesign_0_cycle1_af2pred (protein) AEEAEKAAKEAEEKAKEAEELAKEAAKLHPTYAQAFELLAKAFKKAAELLKKDYKEGKKYFEELKESFERAKKALAIAKKEKAA	not found
d4r2_design_ppi_49_dldesign_0_cycle0_af2pred (protein) GKIEELKKKLKEAEKKLEEAKEKLNKAKAEAESYRIRAEANKENKEKYLKKAEEIEKEEIEKAKKEIEEYEKEKKEAEKKLKEAKE	not found
d4r1_design_ppi_77_dldesign_0_cycle0_af2pred (protein) MKEKEEALKEAKKHLKEAEKLAEEAEKNGKGDELFSKLGKHLQEAAKYAEKNKENQEEINKELQKVAKKARDAILKVQKAR	not found
d3r1_design_ppi_897_dldesign_0_cycle0_af2pred (protein) MEAKEKVKKLTEEAIKYAEEAGDKETAEEAKKGGEALLAGAKEAEELAKKNPVAGASLQEAVIKSAELFAKSIKEEVEKKK	not found

Binder	binding in a display sort
d4r1_design_ppi_310_dldesign_0_cycle0_af2pred (protein) MEAIEEMRKKKEEAIKEAEESNPEEGAKIMEEAMKEIQEIANKAIKSSSSEEAKKILEEHEKLVEELEKKKEELKKKAEEEKK	not found
d4r1_design_ppi_219_dldesign_0_cycle1_af2pred (protein) AAEAEEYRKKAAEYIQELQELKTEIKATGTEEQAKKADEIWEEYKKKVKEAKEKYKDGTDLELAKALYKIAKENYEKLKELKE	not found
d4r1_design_ppi_339_dldesign_0_cycle0_af2pred (protein) SEKAEKAAKEAEEEAKKAKELAKEAAKLSPSYAAAFKKLAEAFKKAAKLLKEDYEKGLKEFKELKKSFELAKKAAAKAKAAAAA	not found
d4r2_design_ppi_152_dldesign_0_cycle0_af2pred (protein) AAAAAEAEKAAAAATQKAEELAEKRGEEHGAEVGLKKYLENPEEAKKMGKEIYELGLKKYKELKKKEEEEK	not found
d4r1_design_ppi_174_dldesign_0_cycle0_af2pred (protein) SMEEKEAAEKMKELNEIAYEEYERVVKEGTEEAAREAMRRIMEKAKEHPYKETALKYVEVTLKHLKEEVSPEAAKAAEEELKRELA	not found
d4r1_design_ppi_104_dldesign_0_cycle1_af2pred (protein) MSIEERLEELEKRLYEEIKKKAEEYLEELEKESEKLAKLDPSLAEEAKKKYEEAKELYKDPETVYLSKSHAEENLEEVKKKIKELES	not found
d3r1_design_ppi_859_dldesign_0_cycle1_af2pred (protein) ESELLKQVAEAVQQAVKAALKDPEEAKKVVEKALELDAEKAIEVAKSLAEAYKIAGNEEKAAAAKKVAELLEKLSKERK	not found
d4r1_design_ppi_144_dldesign_0_cycle1_af2pred (protein) DEEVKKAAKEAKEAAKEAEKLAKKDKSLKPLAEQAKKAAKYAEYYTKINPTLALNAAKAAKKIYEEMKKLA	not found
d3r1_design_ppi_728_dldesign_0_cycle0_af2pred (protein) SLKESVDKKVEKLKEEAKKLAKYDPELAKKAIEYAEKAKKAKTLEEAGKYANKASEYIEEAEKKAKEKKEEEAK	not found
d4r2_design_ppi_24_dldesign_0_cycle0_af2pred (protein) KKEEEEKEKLKNFAKQASGKAEALSDQLKDVAEKTGSEELKEKAKKLEELGKEAEKNPELGKKKEEEAKKVHKEGKEYYKAKK	not found
d4r2_design_ppi_27_dldesign_0_cycle0_af2pred (protein) SEEEKKKKEAEKKVEEAKKKLEEAKKFAKEGKKEEGAKKLEEVAKELDEKADEFFASGSEEYREAGAKLGSLSIRAKLYAEGLKAK	not found
d3r1_design_ppi_891_dldesign_0_cycle1_af2pred (protein) AEEALKEEMVKKAKEVAEKAAKAGYPEEAKQAAKAGAAFAPEKGEEIKKYAEEEIKKAEKEKEEKKKKEKEKKE	not found
d4r1_design_ppi_171_dldesign_0_cycle0_af2pred (protein) MEKIEEANKLLKKALELLKEVGEEYYKKVMEAIKTEGIDAAVEKAKEIAKELKKKDKEKGKIAEEAYKNLEKAKELIKEIYEE	not found
d4r2_design_ppi_27_dldesign_0_cycle1_af2pred (protein) GKEKEEKEKAEKIVEEAKKELEEAKEYGKKTTKEEGAEKLEEVAKKLKEKAEEFLATGKEEWKHAGAKLESLAIRAELYAKGLRRE	not found
d3r1_design_ppi_729_dldesign_0_cycle0_af2pred (protein) DEEKKAKEAAEEAIKAKEKLGTGKEVKKTADEAFAAAKKATPEQAKALYKKLLEWFKEEKAKAEAEIAAA	not found
d4r2_design_ppi_24_dldesign_0_cycle1_af2pred (protein) SMEKEKEEELKNYAKQVAGKAFTYSDQLKEVAEKTGLEELKEKAEELEKLGKEALENPEKAKEYEAKAKEVFKEGRELYKKAK	not found
d3r1_design_ppi_897_dldesign_0_cycle1_af2pred (protein) MEALKAVEEKMKEAIEYAKKAGDEELAKEAEKRRKALLAGAERAVEVAKKNPVAGASLAQAVIKSAELASEYFKELVEKKK	not found
d4r2_design_ppi_0_dldesign_0_cycle1_af2pred (protein) VAKELAKKFQKAIEALFEASTIEEVPEARAKVKEARKIAREGVENPETAKEKLEEGVKLVEKKAKEMEEKKKKEEEEKLK	not found
d4r1_design_ppi_171_dldesign_0_cycle1_af2pred (protein) MKEIEEAQKKYKEALEKLKEVGEEYYQAVLDAIKNKGIEEAVKTAEKLAKELEKEDPEKGKKAKEAAELLKEAKKLIEKVRKE	not found
